Measurements: the supplement of paper PMC10981050
Structures can show the parent of a compound that is named as a salt.

system: MARIMO; assay: cell viability relative to vehicle control; higher = less cytotoxic; conditions: 10 µM; SRSF2 genotype: SRSF2 wt/wt
Procedure, shortened: (§1)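 Mutant clones made by CRISPR editing and their isogenic wild-type counterparts, from four leukaemia lines, were exposed to a single 10 µM dose of each library compound for 48 h. The supernatant was then removed and CellTiter-Glo luminescence was read. Viability was reported as percent of the on-plate vehicle control.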

SMILES	cell viability [%]
OCC1OC(Oc2ccc(O)cc2)C(O)C(O)C1O (stereo not drawn) [alpha-Arbutin]	111
CCCCCCCCCCCCCCCC(=O)OCC(O)C1OC(=O)C(O)=C1O [L-Ascorbyl 6-palmitate]	121
COC(=O)[C@]12CCC(C)(C)C[C@H]1[C@H]1C(=O)C=C3[C@@]4(C)C=C(C#N)C(=O)C(C)(C)[C@@H]4CC[C@@]3(C)[C@]1(C)CC2 [Bardoxolone Methyl]	0.28
COC(=O)c1cc(O)c(O)c(O)c1 [Methyl gallate]	101
COc1ccccc1OCC(O)CO (centres undefined) [Guaifenesin (Guaiphenesin)]	108
N#Cc1cccc(-c2c[nH]c3ncnc(N4CCOCC4)c23)c1	92.8
c1cncc(-c2cn[nH]n2)c1	96.6
C1=Cc2ccccc2Nc2ccccc21 [Iminostilbene]	113
COc1ccc(-c2oc3c(CC=C(C)C)c(O)cc(O)c3c(=O)c2O[C@@H]2O[C@@H](C)[C@H](O)[C@@H](O)[C@H]2O)cc1 [Baohuoside I]	107

system: MOLM14; assay: as above; conditions: 10 µM; SRSF2 genotype: SRSF2 P95H/wt
Procedure, shortened: as §1

SMILES	cell viability [%]
CCN(CCCc1ccccc1)CCCc1ccccc1 [Alverine Citrate]	80.3
CC(=O)OCC(=O)[C@@]12N=C(C)O[C@@H]1C[C@H]1[C@@H]3CCC4=CC(=O)C=C[C@]4(C)[C@H]3[C@@H](O)C[C@@]12C [Deflazacort (Calcort)]	103
CS(=O)(=O)Nc1ccc([N+](=O)[O-])cc1OC1CCCCC1	94.4
O=C(/C=C/c1ccc(O)c(O)c1)O[C@@H]1C[C@](O)(C(=O)O)C[C@@H](O)[C@H]1O [Chlorogenic acid]	104
Nc1ncnc2c1ncn2C1OC(COP(=O)(O)OP(=O)(O)O)C(O)C1O (centres undefined)	101
C[C@@H]1Cc2c([nH]c3ccccc23)[C@@H](c2c(F)cc(/C=C/C(=O)O)cc2F)N1CC(C)(C)F	101
O=C(c1ccccc1)c1ccc2nc(NC(=O)c3csc(C4CCN(c5ncnc6ccsc56)CC4)n3)[nH]c2c1	34.2
CC(C)NCC(O)c1ccc(O)c(O)c1 (centres undefined) [Isoprenaline hydrochloride]	89.7
O=C(Nc1ccc(Br)cc1)c1c(O)cccc1O [Resorantel]	17.5
Nc1ccn([C@@H]2O[C@H](CO)[C@@H](O)[C@H]2O)c(=O)n1 [Cytidine]	81
O=C1[C@H]2CCCC[C@H]2C(=O)N1CCCCN1CCN(c2nsc3ccccc23)CC1 [Perospirone hydrochloride]	78.7
COc1cc(C(=O)NS(=O)(=O)c2ccccc2C)ccc1Cc1cn(C)c2ccc(NC(=O)OC3CCCC3)cc12 [Zafirlukast (Accolate)]	94.3
CCn1cc(C(=O)O)c(=O)c2cc(F)c(N3CCNCC3)nc21 [Enoxacin (Penetrex)]	105
COc1ccc(S(=O)(=O)N(C(C)=O)c2ccccc2/C=C/c2cc[n+]([O-])cc2)cc1	15.9
Cc1cncc(CN2CCC(=C3c4ccc(Cl)cc4CCc4cccnc43)CC2)c1 [Rupatadine Fumarate]	61.4
C/C(=C\C(=O)OCCCCCCCCC(=O)O)C[C@@H]1OC[C@H](C[C@@H]2O[C@H]2[C@@H](C)[C@H](C)O)[C@@H](O)[C@H]1O [Mupirocin calcium]	94.2
O=C1[C@H](CC[C@H](O)c2ccc(F)cc2)[C@@H](c2ccc(O)cc2)N1c1ccc(F)cc1 [Ezetimibe (Zetia)]	82.7
Cc1cc(F)c(C(=O)Nc2cccc(-c3nncn3C(C)C)n2)cc1-n1cnc(C2CC2)c1 [Selonsertib (GS-4997)]	63.5
COc1cc(C(C)=O)ccc1O [Apocynin (Acetovanillone)]	104
COc1cc2c(cc1OC)[C@@H](Cc1ccc(Oc3cc(C[C@@H]4c5cc(OC)c(OC)cc5CCN4C)ccc3O)cc1)N(C)CC2 [Dauricine]	1.5

SMILES	cell viability [%]
c1ccc2c(CCNc3ccc(Nc4ccncc4)cc3)c[nH]c2c1	0.51
O=C(O)c1ccc(Br)c(O)c1 [4-Bromo-3-hydroxybenzoic acid]	100
CC(=O)NC[C@H]1CN(c2ccc(N3CCOCC3)c(F)c2)C(=O)O1 [Linezolid (Zyvox)]	88.3
C[C@H]1[C@H](C)CC[C@]2(C(=O)O)CC[C@]3(C)C(=CC[C@@H]4[C@@]5(C)CCC(=O)C(C)(C)[C@@H]5CC[C@]43C)[C@H]12 [Ursonic acid]	28.4
CN(C)C(=O)c1ccc(S(=O)(=O)c2ccc(NC(=O)C(C)(O)C(F)(F)F)c(Cl)c2)cc1 (centres undefined)	78.4
CC(=O)O[C@H]1CC(=O)OC(C)(C)[C@@H]2CC(=O)[C@]3(C)[C@H](CC[C@@]4(C)[C@@H](c5ccoc5)OC(=O)[C@H]5O[C@]543)[C@@]12C [Nomilin]	99.2
CC(=O)N1CCC(Nc2cc(C(=O)NC[C@H](O)CN3CCc4ccccc4C3)ncn2)CC1	87.6
NCCCC[C@@H]1NC(=O)[C@@H](Cc2ccccc2)NC(=O)[C@H](CC(=O)O)NC(=O)CNC(=O)[C@H](CCCN=C(N)N)NC1=O [Cyclo (-RGDfK)]	98.5
Cc1cc(Nc2ncc3c(n2)N(C)C(=O)N(c2cc(NC(=O)c4cccc(C(F)(F)F)c4)ccc2C)C3)n(C)n1 [Pluripotin (SC1)]	7.16
c1ccc(NCc2ccc(CNc3ccccn3)cc2)nc1	87.2
O=c1cc(-c2ccc(O)c(O)c2)oc2c([C@@H]3O[C@H](CO)[C@@H](O)[C@H](O)[C@H]3O)c(O)cc(O)c12 [Orientin]	103
OCC1OC(Oc2ccc(O)cc2)C(O)C(O)C1O (stereo not drawn) [alpha-Arbutin]	103
CCCCCCCCCCCCCCCC(=O)OCC(O)C1OC(=O)C(O)=C1O [L-Ascorbyl 6-palmitate]	106
COC(=O)[C@]12CCC(C)(C)C[C@H]1[C@H]1C(=O)C=C3[C@@]4(C)C=C(C#N)C(=O)C(C)(C)[C@@H]4CC[C@@]3(C)[C@]1(C)CC2 [Bardoxolone Methyl]	0.15
COC(=O)c1cc(O)c(O)c(O)c1 [Methyl gallate]	90.6
COc1ccccc1OCC(O)CO (centres undefined) [Guaifenesin (Guaiphenesin)]	107
N#Cc1cccc(-c2c[nH]c3ncnc(N4CCOCC4)c23)c1	96.8
c1cncc(-c2cn[nH]n2)c1	88.6
C1=Cc2ccccc2Nc2ccccc21 [Iminostilbene]	105
COc1ccc(-c2oc3c(CC=C(C)C)c(O)cc(O)c3c(=O)c2O[C@@H]2O[C@@H](C)[C@H](O)[C@@H](O)[C@H]2O)cc1 [Baohuoside I]	87.8
